Reference: PubChem BioAssay AID592 (National Center for Advancing Translational Sciences (NCATS), 2007)
Among all 59,000 compounds or so, fewer than 10 were called active. The rule behind the calls is not given here. Not all results are given here.

Assay: qHTS Assay for Spectroscopic Profiling in A647 Spectral Region
Conditions: Compound fluorescence, A647 channel (570/671 nm), Tris buffer; hits give high values
Description: NIH Molecular Libraries Screening Centers Network [MLSCN] NIH Chemical Genomics Center [NCGC] […] Occasionally, the artifactual effect may originate from the compounds own spectral or other biophysical properties which generally tend to track its assay concentration. Pre-screening/profiling the library with respect to the compounds spectral properties should help one exclude false positives early on. While the most informative fluorescent profiling data set is obtained by performing a full excitation and emission scan of each well by using a monochromator-based plate reader, such an approach is practical only on a very limited scale as scanning each well requires long time. An alternative approach, applied here, is to perform plate reader scans using selected excitation and emission wavelength pairs to generate a multidimensional relational database that correlates compound concentration and the respective relative fluorescence intensity at a given wavelength set. A standard curve of Alexa 647 (A647) present on each plate as six-point concentration series, was used to compute a normalized fluorescence response, termed dye-equivalent concentration, for each compound at each concentration.
NCGC Assay Protocol Summary: Buffer: 100 mM Tris buffer, pH 8.0 Dye standard plate: The wells in columns 1 through 4 of a Kalypsys polypropylene 1536-well compound plate were filled with standard solutions of fluorophore corresponding to the spectral region of interest. Solutions of A647 were placed in the following wells: AC1, AD1: 3 mM, AC2, AD2: 300 uM, AC3, AD3: 30 uM, AC4, AD4: zero (DMSO), AE1, AF1: 3 uM, AE2, AF2: 900 nM, AE3, AF3: 300 nM, AE4, AF4: zero (DMSO). Assay Steps: Six uL of buffer were dispensed to 1536-well Greiner black plates. Compounds and dye standards (23 nL) were transferred via Kalypsys PinTool. The plates were incubated for 15 min at room temperature, and then read on ViewLux (Perkin-Elmer) High-throughput CCD imager using 570 nm and 671 nm excitation and emission filter set. Keywords: NIH Roadmap, MLSCN, MLI, MLSMR, qHTS, NCGC, A647, A-647, Fluorescent Profiling.

Max dye-equivalent concentration, inactive:
O=C1c2ccccc2C(=O)N1CCCSc1ccccc1 1 nM
Cc1ccc(NC(=O)C2CCCN(S(=O)(=O)c3c(C)noc3C)C2)c(C)c1 (configuration not stated) 5.9 nM
CCCNS(=O)(=O)c1ccc(CCC(=O)NCc2cccnc2)cc1 46 nM
Cn1c(=O)[nH]c(=O)c2c1nc(CN(Cc1ccccc1)Cc1ccccc1)n2CCN1CCOCC1 2 nM
CCn1c(=O)cc(SCC(=O)NCc2ccc3c(c2)OCO3)c2ccccc21 34 nM
CCc1cc2c(=O)c(-c3ccon3)c(N)oc2cc1OC 23 nM
N#Cc1cccc(NC(=O)CCC2CCCC2)c1 1 nM
Cc1nnc(SCc2ccc(C(=O)c3ccc(Cl)cc3)o2)n1-c1ccccc1 1.7 nM
Cn1c2ccccc2c2c(C(=O)N3CCN(c4ccc(F)cc4)CC3)cn(C3CCCC3)c(=O)c21 2.8 nM
CCn1c(Cc2ccccc2)nnc1SCc1nc2ccccc2c(=O)[nH]1 3.7 nM
CCCOc1ccc(-c2nc(N)n[nH]2)cc1 1 nM
Cc1nnc(SCC(=O)N2CCc3ccccc32)n1-c1ccccc1 30 nM
O=C(Nc1c[nH]c(=O)[nH]c1=O)Oc1ccccc1 1 nM
COC(=O)c1c(NC(=O)CSc2nncs2)sc2c1CCCCC2 57 nM
CCCCN(CCCC)C(=O)CCS(=O)(=O)c1ccc2c(c1)n(C)c(=O)c(=O)n2C 16 nM
COc1cc(NS(=O)(=O)c2ccc(NC(C)=O)cc2)cc(OC)c1 2 nM
COc1ccc(S(=O)(=O)N2CCN(c3ncnc4c(-c5ccccc5)nsc34)CC2)cc1 45 nM
C#CCN1C(=O)C(O)(CC(=O)c2cc(OC)ccc2OC)c2ccccc21 (configuration not stated) 44 nM
COc1ccc2c(c1)C(C)=CC(C)(C)N2C(=O)CNCc1ccc2c(c1)OCO2 27 nM
CN(C)Cc1c(C#N)c2ccccc2n1C 1 nM
CN1CCCC(OC(=O)COc2ccc(Br)cc2)C1 (configuration not stated) 2.1 nM
Fc1ccc2nc(Nc3nc4c(s3)CCCC4)sc2c1 34 nM
Cc1n[nH]c(C)c1S(=O)(=O)N1CCCC(C(=O)NCC2COc3ccccc3O2)C1 (configuration not stated) 15 nM
CCON=C1C(C)(C)C(C)(C)C(C)(C)C1(C)C 1 nM
CC(C)c1ccc(N2CC(C(=O)Nc3nccs3)CC2=O)cc1 (configuration not stated) 1 nM
Cc1nc(NC(=O)CCC(=O)O)sc1C(=O)N(C)C 1 nM
Cc1nc2ncnn2c(C)c1CCC(=O)N1CCN(C(=O)c2ccco2)CC1 1 nM
CN1CCc2c(sc3c2c(NCc2ccco2)nc2nnnn23)C1 1 nM
CCN(C(=O)CSc1ncn[nH]1)c1cccc2ccccc12 1 nM
Cc1nn(-c2ccccc2)c2sc(C(=O)N(Cc3ccco3)C(C)C(=O)NC(C)(C)C)cc12 (configuration not stated) 1 nM
COc1ccc2c(c1)CCc1c(C(=O)Nc3c(C)n(C)n(-c4ccccc4)c3=O)noc1-2 1 nM
Cc1cc2ccccc2n2c(SCC(=O)N3CCN(C(=O)c4ccco4)CC3)nnc12 3.8 nM
CCSc1nc2c(c(=O)[nH]1)C(c1cccnc1)C(C(=O)OC(C)C)=C(C)N2 (configuration not stated) 29 nM
CCOc1cc(CO)ccc1OCC(=O)N1CCCCC1 5.6 nM
COC(=O)Nc1c(C)n(C)n(-c2ccccc2)c1=O 1 nM
CCN(CC)C(=O)C1CCC(C)(C(=O)O)C1(C)C (configuration not stated) 5.6 nM
O=C(O)c1c(Br)c(Br)c(Br)c(Br)c1C1c2ccc(O)cc2Oc2cc(O)ccc21 1 nM
O=C(Nc1ccon1)c1cccc(Cl)c1 1 nM
Cc1cccc2cc(CN(Cc3ccc4c(c3)OCO4)Cc3nnnn3C3CCCC3)c(=O)[nH]c12 1 nM
COCCCn1c(CCC(=O)O)ccc1-c1ccc(F)cc1 26 nM
COCCn1nnnc1CN1CCC(NC(=O)Nc2cccc(OC)c2)CC1 41 nM
O=C(O)[C@@H](S)[C@H](S)C(=O)O 1.2 nM
COCCCNC(=O)CSc1nc2ccc(N3CCOCC3)cc2c(=O)n1CCc1ccccc1 19 nM
Cc1ccc(-c2noc(CSc3nnc(-c4ccccc4)n3C)n2)cc1 17 nM
COc1ccc(C2OC(=O)CC2C(=O)NC(C)C)cc1 (configuration not stated) 2.6 nM
Cc1cc(Cl)c(S(=O)(=O)NCC2CCCO2)cc1OCC(N)=O (configuration not stated) 1 nM
CC1(N2CCOCC2)CC2(O)C(=[N+]1[O-])CCc1nonc12 (configuration not stated) 31 nM
Cc1ccc(C(=O)O)cc1S(=O)(=O)NCC1CCCO1 (configuration not stated) 1 nM
O=C(c1ccncc1)N1CCC2(CCCN(C(c3ccccc3)c3ccccc3)C2)CC1 10 nM
C[C@@H]1CC[C@H]2[C@H](C)[C@H]3[C@H](C[C@H]4[C@@H]5CC=C6C[C@@H](O)CC[C@@]6(C)[C@@H]5C[C@@H](O)[C@]34C)N2C1 2.4 nM
Cn1nnnc1SCC(=O)N1CCN(C(c2ccccc2)c2ccccc2)CC1 1 nM
CCCC(C)n1[nH]c(=O)c2c(C)cc(C)nc21 (configuration not stated) 16 nM
N#Cc1c2c(c(-c3ccccc3)[nH]c1=O)CCCC2 55 nM
Cc1ccccc1C(=O)Nc1cccc(-c2nnc(SCC(=O)O)n2C)c1 18 nM
O=C(Nc1ccccc1C(=O)N1CCOCC1)C1CCC(=O)N1C1CCCC1 (configuration not stated) 14 nM
O=S(=O)(c1ccccc1)N(CC(O)CN1CCCCC1)c1ccccc1 (configuration not stated) 1 nM
CCC(C)(C)n1nnnc1C(c1cccs1)N1CCN(Cc2ccccc2)CC1 (configuration not stated) 35 nM
